DAX1 inh-1 = inhibitors of DAX1 repression of SF-1 activated StAR promoter | AID 652010 | 1.1% of 370,000 active | inhibition, % at 6.8 µM | HEK293T StAR-luciferase reporter, SF-1/DAX-1 repression relief;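 active means inhibition above the mean over all tested compounds plus 3 SD, cut at about 3.6% in these data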;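 further: 0% = DAX-1 cells with DMSO and 100% = cells lacking DAX-1 with DMSO; higher inhibition means more luminescence from relief of DAX-1 repression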
AHR act = activates the human aryl hydrocarbon receptor | AID 2796 | activation, % at 5 µM | AHR-responsive luciferase reporter cells, luminescence | 2.5% of 320,000 active; in the data active means activation above about 47%;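 further: 0% = vehicle wells and 100% = reference agonist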
Target sequence (P35869 whole entry, looked up): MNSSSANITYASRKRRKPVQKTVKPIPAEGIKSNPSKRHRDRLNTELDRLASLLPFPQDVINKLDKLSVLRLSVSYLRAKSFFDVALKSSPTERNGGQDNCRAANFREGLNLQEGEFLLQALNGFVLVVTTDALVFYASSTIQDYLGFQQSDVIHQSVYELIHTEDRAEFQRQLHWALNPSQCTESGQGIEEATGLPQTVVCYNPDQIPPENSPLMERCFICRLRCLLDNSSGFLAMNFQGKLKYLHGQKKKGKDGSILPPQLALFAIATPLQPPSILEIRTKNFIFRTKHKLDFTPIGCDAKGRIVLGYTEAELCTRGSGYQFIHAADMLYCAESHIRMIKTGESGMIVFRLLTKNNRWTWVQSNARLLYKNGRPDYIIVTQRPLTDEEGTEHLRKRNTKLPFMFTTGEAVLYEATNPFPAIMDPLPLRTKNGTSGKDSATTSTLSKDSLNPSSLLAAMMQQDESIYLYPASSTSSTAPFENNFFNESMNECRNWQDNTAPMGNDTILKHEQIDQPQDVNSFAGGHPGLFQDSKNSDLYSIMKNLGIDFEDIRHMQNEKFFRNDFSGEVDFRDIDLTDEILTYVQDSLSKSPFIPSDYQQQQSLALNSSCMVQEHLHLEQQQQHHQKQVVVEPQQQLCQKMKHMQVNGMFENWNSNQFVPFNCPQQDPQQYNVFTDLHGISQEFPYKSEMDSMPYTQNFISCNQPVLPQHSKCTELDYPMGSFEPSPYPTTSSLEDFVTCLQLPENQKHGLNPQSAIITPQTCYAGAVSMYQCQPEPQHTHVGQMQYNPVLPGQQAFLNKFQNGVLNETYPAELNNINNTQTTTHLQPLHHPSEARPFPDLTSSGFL
ssDAF-12 act = activators of S. stercoralis DAF-12 nuclear receptor | activation, % at 6.8 µM | HEK293 ssDAF-12/GRIP1 lit1-tk-luc reporter, luminescence; % of 3 µM dafachronic acid response | 1% of 370,000 active;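 active means activation above the mean over all tested compounds plus 3 SD, cut at about 0.9% in these data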;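 further: 0% = DMSO-only wells and 100% = 3 µM delta7-dafachronic acid wells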
hcDAF12 agonist = activators of H. contortus DAF-12 nuclear receptor; 1.4% of 370,000 active; activation, % at 6.8 µM; HEK293 hcDAF-12 lit1-tk-luc reporter, luminescence; 0% DMSO, 100% Δ7-dafachronic acid;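 active means activation above the mean of all tested compounds plus 3 SD, cut at about 5.5% in these data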;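 further: 100% = response to 3 µM Δ7-dafachronic acid high control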
DAX1 inh-2 = inhibitors of human orphan nuclear receptor DAX1 (NR0B1); P51843; HEK293 Gal4-DAX1 luciferase reporter, luminescence; inhibition, % at 6.75 µM; 0.99% of 340,000 active; AID 504766;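 active means inhibition above the mean over all tested compounds plus 3 SD, cut at about 4.2% in these data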;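 further: 0% = DAX1-transfected cells with DMSO and 100% = empty-vector control cells with DMSO; inhibition shows as a rise in luminescence from relieved DAX1 repression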
hgDAF12 agonist = agonists of H. glycines DAF-12 nuclear receptor; HEK293 GAL4-hgDAF12 UAS-luciferase reporter, agonist luminescence; normalized to butyrate control; activation, % at 6.8 µM; 1.8% of 370,000 active; AID 687014;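 active means activation above a cutoff set at the mean of all screened compounds plus 3 SD, cut at about 10% in these data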;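 further: 0% = DMSO wells and 100% = sodium butyrate wells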
LXRb hcDAF ctr = LXR-beta agonism as hcDAF-12 counter-screen | shares compounds with hcDAF12 agonist | HEK293 Gal4-LXR tk-luc reporter, luminescence, 24 h; normalized: DMSO 0%, positive control 100% | activation, % at 6.8 µM | 3,400 tested, under 10 active | AID 743027;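 active means mean percent activation of the reporter above a cutoff set as the average over tested compounds plus their standard deviation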
hcDAF12 conf = confirmation of H. contortus DAF-12 agonists; shares compounds with hcDAF12 agonist; AID 743032; activation, % at 6.8 µM; HEK293 hcDAF-12 lit1-tk-luc reporter, luminescence; % of Δ7-dafachronic acid response; 61% of 3,400 active;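 active means mean activation across triplicate tests above the threshold derived from the earlier primary screen, cut at about 5.5% in these data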;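 further: 0% = DMSO only wells and 100% = 3 µM Δ7-dafachronic acid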
Active calls of the source: *; . = no result shown. The list is not random: actives were taken first. Their share in the collection is about 5.7%.

SMILES	DAX1 inh-1	AHR act	ssDAF-12 act	hcDAF12 agonist	DAX1 inh-2	hgDAF12 agonist	LXRb hcDAF ctr	hcDAF12 conf
C=CCNC(=O)CSc1nnc(-c2ccc(S(=O)(=O)N3CCCC3)cc2)n1C	0.2	3.8	-1.2	-1.9	-0.2	-1.0	.	.
CNC(=O)COC(=O)/C=C/c1c(C)nn(-c2ccccc2)c1C	-0.1	0.3	-0.3	8.4*	0.7	1.3	-0.2	0.7
COc1ccc(C)cc1NC(=O)n1ncc2cc(Cl)ccc21	0.0	56.0*	0.8	7.4*	-0.3	4.0	0.0	2.8
Cc1cccn2cc(-c3ccc(F)cc3)nc12	3.9*	27.6	1.8*	12.5*	1.9	11.5*	1.9	9.7*
N#C/C(=C/c1ccc([N+](=O)[O-])cc1)C(=O)Nc1ccccc1O	-0.3	67.8*	0.0	10.8*	3.3	5.7	0.2	4.8
CCCc1nc2c(C)cc(Br)cn2c1Cc1ccccc1	0.9	.	1.0*	11.4*	.	7.3	0.6	7.4*
CCn1c(SCC(=O)Nc2ccc(C(C)=O)cc2)nc2nc3c(cc2c1=O)COC(C)(C)C3	-0.4	0.5	-0.8	1.2	2.5	6.4	.	.
CCCc1cc(C(=O)Nc2cccc(Cl)c2)no1	0.7	-2.2	-0.5	9.4*	1.2	7.8	0.9	3.0
O=S1(=O)N[C@@H](Cc2ccccc2)COc2cc(NCCCN3CCOCC3)ccc21	-1.7	.	-1.0	-1.3	.	-4.2	.	.
Fc1ccccc1/C=N/n1c(COc2ccccc2)n[nH]c1=S	0.1	10.0	-0.3	0.4	3.5	-0.9	.	.
O=C(NC1CCOc2ccccc21)C1CCCC1 (stereo not drawn)	0.1	2.6	0.0	6.7*	-0.3	-2.5	-0.1	3.0
Cc1ccc(S(=O)(=O)N2CCN(C(=O)c3ccc4ccccc4n3)CC2)c(C)c1	2.5	26.2	0.9	7.2*	1.4	11.5*	0.4	8.4*
CC(C)n1c(O)c(/C=C2\C=Nc3ccccc32)sc1=Nc1ccccc1	-0.1	-9.7	-1.7	-0.6	-1.1	-1.5	.	.
Cc1ccc2c(c1)CCCN2C(=O)c1cccs1	0.8	13.2	0.7	7.4*	-0.2	0.2	-0.2	3.1
O=C(OCC(=O)N1CCN(c2ccccc2)CC1)c1cc(Cl)ccc1[N+](=O)[O-]	-4.3	-1.2	-0.8	-0.7	-0.4	-2.8	.	.
O=C(CN1CCc2ccccc2C1)c1cccs1	0.6	44.3	0.5	6.9*	0.5	1.1	0.0	3.6
CCC(C)N1CNc2c(c(=O)[nH]c(=S)n2-c2cccc(C)c2)C1 (stereo not drawn)	0.8	-0.5	-1.2	-1.0	1.4	3.5	.	.
COc1ccc(C2NC(=O)CS2)cc1OC (stereo not drawn)	0.1	4.5	-0.9	-1.4	0.8	-1.7	.	.
Cc1ccc(-n2nc(CC#N)c(C#N)c2N)cc1	0.5	38.5	0.2	1.5	0.8	2.3	.	.
CC(=Nc1ccccc1)C1=C(O)C(Cc2ccc(F)cc2)NC1=O (stereo not drawn)	-4.0	.	-0.8	-1.0	-0.1	6.7	.	.
CC1CCC(NC(=O)Cn2c(=O)[nH]c3ccsc3c2=O)CC1 (stereo not drawn)	0.3	7.0	-1.1	1.2	2.0	2.7	.	.
c1ccc(-c2nnc(-c3ccccn3)s2)nc1	2.4	65.0*	1.0*	9.6*	-3.0	13.1*	1.7	14.1*
CN(CCc1ccccc1)C(=O)c1ccc(NC(=O)Cc2cccc(NC(=O)C3CCN(C(=O)c4ccccc4)CC3)c2)cc1	-0.4	.	-1.0	-1.9	0.9	-1.6	.	.
O=C(OCc1nnc(-c2ccc(Br)cc2)o1)c1cncc(Br)c1	0.8	3.2	-1.7	-0.7	1.1	1.2	.	.
COc1cccc(C(=O)Nc2ccc(NC(=O)c3ccco3)nc2)c1	0.6	-0.5	-0.7	-0.5	0.3	7.0	.	.
SMILES	DAX1 inh-1	AHR act	ssDAF-12 act	hcDAF12 agonist	DAX1 inh-2	hgDAF12 agonist	LXRb hcDAF ctr	hcDAF12 conf
CC(=O)NC(C)c1ccc(C(=O)CSc2nnc(C3CC3)n2C2CC2)cc1 (stereo not drawn)	-0.1	0.3	-1.1	-2.1	-0.7	2.4	.	.
CCN(CC)c1ccc(C(=O)NNC(=O)CCl)cc1	-1.7	6.8	-1.1	1.4	0.0	-0.9	.	.
O=C(Nc1ccc(S(=O)(=O)Nc2nccs2)cc1)c1ccc(=O)[nH]c1	0.2	5.3	-1.0	-0.3	1.9	1.0	.	.
O=C(CCNS(=O)(=O)c1ccccc1C(F)(F)F)N1CCN(S(=O)(=O)c2cccc(F)c2)CC1	0.1	8.3	-1.1	0.6	-1.4	4.2	.	.
c1ccc(-c2nc3c4ccccc4ccn3c2CN2CCOCC2)cc1	0.8	46.4	0.6	8.3*	4.0	10.3	0.1	6.7*
Cc1ccc(-c2nc3c4ccccc4ccn3c2CC2CCCCC2)cc1	1.6	.	2.5*	7.5*	.	11.0*	0.1	6.2*
Cc1ccc(NC(=O)Cn2ccc(=O)[nH]c2=O)cc1	0.4	7.0	0.5	2.5	2.0	3.7	.	.
O=C(N/N=C/c1cccnc1)c1ccc2c(c1)OCO2	0.2	14.8	-0.4	1.4	0.5	6.2	.	.
CCc1ccc(NC(=O)c2cnn(-c3ccccc3)c2C2CCNCC2)cc1	-0.3	2.5	-1.8	-0.4	2.2	7.1	.	.
NC1(N2SC(S)=C3CCCC=C32)CCCCC1	-0.3	.	-0.6	-0.4	.	-0.1	.	.
COc1ccc2nc(NC(=O)c3cccs3)sc2c1	1.5	-7.2	0.3	6.7*	.	12.1*	1.7	7.2*
CC1(C)CC2CC(C)(CN2/C=N/c2sc3c(c2C#N)CC(C)(C)NC3(C)C)C1 (stereo not drawn)	0.0	-0.1	-1.0	-1.1	.	-1.9	.	.
O=C(Nc1ccccc1Cl)c1csc(-c2cccnc2)n1	0.0	48.2*	2.8*	7.6*	5.0*	9.0	0.2	6.7*
CC(C)C[C@H]1CNC(=O)C(=O)N1CC1CCN(CCc2ccccc2)CC1	1.4	.	-0.8	-1.2	.	-0.3	.	.
Cc1cnc(C(=O)OCC(=O)Nc2cc(Cl)ccc2C#N)cn1	-1.3	39.4	0.4	6.6*	0.9	3.4	-0.2	4.2
O=C(COC(=O)c1cc([N+](=O)[O-])ccc1Cl)NC1CCCC1	-0.5	3.0	-0.3	10.2*	1.2	0.6	-0.2	0.1
CC1=C(C#N)C(c2ccccc2O)C(C#N)=C(C)N1	-0.4	42.7	0.6	9.6*	2.4	7.9	-0.2	5.7*
COc1ccc(NC(=O)Nc2cccc3c2O[C@H](CN(C)C(=O)Nc2c(C)noc2C)[C@@H](C)CN([C@H](C)CO)C3=O)cc1	-0.1	-1.6	-1.2	7.0*	1.5	1.1	-0.3	-0.2
